Bioassay records from PubChem.
KDM4E inh – blocks human JMJD2E demethylase activity; hit rate 1.6% among 230,000; Potency, µM (top dose mostly 57.1 µM), usual class: inhibitors; JMJD2E catalytic domain, FDH-coupled NADH fluorescence (FDH is formaldehyde dehydrogenase); further: nearly all actives have a fitted effect of over 50% in size
Target sequence (B2RXH2 1-337 limits assumed): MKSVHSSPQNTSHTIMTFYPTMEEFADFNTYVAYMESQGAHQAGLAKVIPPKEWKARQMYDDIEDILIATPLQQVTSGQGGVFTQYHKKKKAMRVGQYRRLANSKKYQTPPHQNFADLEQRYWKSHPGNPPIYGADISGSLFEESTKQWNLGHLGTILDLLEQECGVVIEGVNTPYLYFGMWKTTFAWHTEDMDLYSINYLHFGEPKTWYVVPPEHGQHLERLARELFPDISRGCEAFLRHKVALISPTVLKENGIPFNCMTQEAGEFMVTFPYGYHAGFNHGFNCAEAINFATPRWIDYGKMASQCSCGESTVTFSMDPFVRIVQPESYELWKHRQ
HTT aggregate – reduces HttQ103-GFP aggregates in PC12 cells. PC12 HttQ103-GFP aggregates, Acumen cytometry, 40 h. Potency, µM (top dose mostly 46.1 µM), hits mostly inhibitors. hit rate 1.1% among 220,000. AID 1688; further: nearly all actives have a fitted effect of over 60% in size
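PC12 cells stably carrying ecdysone-inducible HTT exon 1 Q103–GFP were induced with tebufenozide (100 nM final) and treated with library compounds in titration. GFP aggregates in lysates were counted by laser scanning cytometry.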
HTT cytoprotect – cytoprotection in Huntington HTT-Q103 PC12 cell model; PC12 HTT-Q103 induced, cytoprotection, ATP luminescence, 40 h; Potency, µM (titrated, usually from 56.4 µM), usual class: activators; hit rate 0.14% among 230,000; AID 1471; further: nearly all actives have a fitted effect of over 45% in size
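Compounds were screened for protection of PC12 cells against cell death after tebufenozide induction (100 nM final) of mutant Huntingtin exon 1 (Q103) fused to GFP.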
TexasRed fluor – alters Texas Red total fluorescence, flagging assay interference. hit rate 0.29% among 280,000. TRb/SRC2 Texas Red total fluorescence interference. Potency, µM (highest dose often 106 µM). AID 1479; active means well fitted curve in either direction with a large enough effect; inconclusive means small, poorly fitted or top-dose-only effect
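Human TRβ ligand-binding domain (0.6 uM) and Texas Red SRC2 peptide (20 nM) in Tris buffer with 1 uM T3 and 5% DMSO were incubated with pinned compound for 5 hr at ambient temperature. Total fluorescence was computed as S + 2P (555/632 nm).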
TRb SRC2 PPI – disrupts binding of human TR beta to SRC2 | P10828 | TRbeta-SRC2 peptide binding, fluorescence polarization; receptor liganded with 1 µM T3 | Potency, µM (doses to about 106 µM), usual class: inhibitors | hit rate 0.065% among 280,000; further: nearly all actives have a fitted effect of over 50% in size
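Fluorescence polarization of 20 nM Texas Red SRC2 peptide (20-aa NR interaction domain) bound to 0.6 uM human TRb ligand-binding domain, with 1 uM T3, after 5 hr at ambient temperature; inhibition seen as decreased polarization.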
Coupling enz – coupling enzyme interference in Giardia aldolase counter-screen | coupling enzyme system counterscreen, AmpLite Red fluorescence | activity change, negative = inhibition, % at 58.2 µM, hits read low | hit rate 0.67% among 290,000 | AID 2472; in the data active means activity change below about -30%
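Counterscreen lacking aldolase: glyceraldehyde-3-phosphate coupling-enzyme reagent preincubated 10 min at RT with compound (at 57.5 uM final), then substrate/coupling system with AmpLite Red added; fluorescence read at 525/598 nm after 20 min RT.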
Each line names hits and unclear results; the compound was inactive in the other large screens; ! = not confirmed by another sample; [ ] = another dose, or the depositor's remark. A selection: hits, their analogues and other compounds. The true share with any hit is near 2%. Unless noted, the call rests on the fitted dose curve; in most records, active means well fitted curve in the direction sought with a large enough effect; inconclusive means small, poorly fitted or top-dose-only effect, or another doubt; inactive means no such curve, though single readings can be large; an effect the other way counts as inactive or inconclusive.

CCN(CC)c1ccc(/C=N/NC(=S)NC)c(O)c1	KDM4E inh inconclusive
CCN(CC)c1ccc(/C=N/N=C(N)N)c(O)c1	KDM4E inh inconclusive, HTT aggregate 0.71µM
O=C(O)[C@H]1CN[C@H](C(=O)O)C1	none (no result: HTT aggregate)
CCC(COC(=O)Nc1cccc(C)c1)NC(=O)OCC(C)C (centres undefined)	HTT aggregate 10µM
CCOC(=O)c1c(-c2ccc(C)s2)csc1N	Coupling enz -41
O=C(/C=C/c1ccc(Cl)cc1)c1cccnc1	none
Cc1ccc(NC(=S)NC2CCCC2)cc1C	none
COc1ccc(CCC(C)Nc2ccc(F)c(F)c2)cc1 (centres undefined)	HTT aggregate 11.2µM
COc1cc2c(C)c3c4c(cc(OC)c(OC)c4c2cc1OC)CCN3C	KDM4E inh inconclusive (no result: HTT aggregate)
CCOC(=O)C1(C)C=C(Nc2cccc(C)c2)C(=O)N1c1ccccc1 (centres undefined)	none (no result: KDM4E inh, HTT aggregate, HTT cytoprotect, Coupling enz)
NC(=S)n1[nH]c(-c2ccc([N+](=O)[O-])cc2)c(N=Nc2cccc([N+](=O)[O-])c2)c1=O	KDM4E inh inconclusive, HTT aggregate 13µM
CC(C)(C)[C@H](O)[C@H](Cc1ccc(Cl)cc1)n1cncn1	none (no result: KDM4E inh, HTT aggregate, HTT cytoprotect, Coupling enz)
CCN(c1ccccc1)S(=O)(=O)c1ccc(NC(=O)c2cc(=O)c3cc(C)ccc3o2)cc1	none (no result: KDM4E inh, HTT aggregate, HTT cytoprotect, Coupling enz)
Cc1ccc(Nc2nnc(-c3cc4c(ccc5ccccc54)oc3=O)s2)cc1	TexasRed fluor 0.032µM[quencher], TRb SRC2 PPI inconclusive (no result: KDM4E inh, HTT aggregate, HTT cytoprotect, Coupling enz)
O=C(C1=C[C@@H](c2ccccc2)C[C@@H](OCc2ccc(CO)cc2)O1)N1CCN(Cc2ccc3c(c2)OCO3)CC1	none
Cc1ccc(NC(=O)Nc2ccnc(-c3cccnc3)n2)cc1	HTT aggregate inconclusive, HTT cytoprotect 3.5µM
CCOC(=O)c1c(C(=O)OCC)c(C)n(N2C(=O)CSC2=S)c1C	HTT aggregate 0.89µM
COCCCNC(=O)c1cc2cc(Br)ccc2oc1=O	none (no result: HTT aggregate, HTT cytoprotect)
CCOC(=O)N1CCN(S(=O)(=O)c2ccc(C(=O)NNc3nc4cc(C)cc(C)c4s3)cc2)CC1	KDM4E inh 25.1µM, HTT aggregate inconclusive (no result: HTT cytoprotect)
O=C(CN1C(=O)COc2ccc(S(=O)(=O)N3CCCCC3)cc21)NCCc1ccc(Cl)cc1	none (no result: KDM4E inh, HTT aggregate, HTT cytoprotect, Coupling enz)
C=CC1=C(C)C2=Cc3c(C=C)c(C)c4[n]3[Sn+2][n]3c(c(C)c(CCC(=O)O)c3=CC3=NC(=C4)C(C)=C3CCC(=O)O)=CC1=N2	KDM4E inh inconclusive, TexasRed fluor inconclusive, TRb SRC2 PPI 13µM (no result: HTT aggregate)
Cc1ccc(/C=C2\SC(=S)N(CC3CCCO3)C2=O)o1 (centres undefined)	KDM4E inh inconclusive
CCN(CC)c1ccc(/C=N/Nc2ccccc2)c(O)c1	KDM4E inh 16µM
COc1ccccc1N1C[C@@H]2C[C@@H](c3ccco3)N3CCC[C@@]23C1=O	HTT aggregate 7.1µM
CC(=O)NC1C(O)C[C@@](O)(C(=O)O)OC1[C@@H](O)C(O)CO (some centres undefined)	none (no result: HTT aggregate, HTT cytoprotect)
COc1ccc(NC(=O)c2ccco2)cc1NC(=O)c1cccnc1	HTT aggregate 3.16µM
Cc1ccc(F)c(C2C3C=CCC(c4ccccc4)C3C(=O)N2Cc2ccccc2)c1 (centres undefined)	none (no result: KDM4E inh, HTT aggregate, HTT cytoprotect)
CCc1ccc(CN2CCN(C(=O)c3cccc(OC)c3OC)CC2)cc1	HTT aggregate 7.94µM
S=C(NC1CCCCC1)NC1CCCCC1	none (no result: KDM4E inh, HTT aggregate, Coupling enz)
COC(=O)/C(=C/Nc1ccccc1)[N+](=O)[O-]	none
CCCCCCN(C(=O)CCCCCN1C(=O)NC(c2ccc(-c3ccccc3)cc2)C(C(=O)OCc2ccccc2)=C1C)C(C)C(=O)NCCCC (centres undefined)	KDM4E inh 35µM!
CCn1c(CSc2nnc(-c3ccncc3)n2C)nc2cc(C(=O)O)ccc21	KDM4E inh inconclusive, TexasRed fluor 44.7µM[fluorescent], TRb SRC2 PPI 39.8µM
O=C(CCc1nc2ccccc2[nH]1)N1CCc2ccccc2C1	Coupling enz -33.8
CCN(CC)Cc1c(NC(=O)c2ccc(OC)cc2)sc2c1CCCC2	none (no result: KDM4E inh, HTT aggregate, HTT cytoprotect, Coupling enz)
CCC(=O)N1CCN(c2ccc(NC(=O)c3ccc([N+](=O)[O-])o3)cc2Cl)CC1	HTT aggregate 20µM, HTT cytoprotect 0.63µM
